From PubChem
Rows were chosen to be rich in hits. Some 19% of all compounds tested hit in one or more screens of this group.
KB-3-1 cytotox: KB-3-1 parental cell cytotoxicity; 400,000 compounds, 1.4% hits; Potency, µM (top dose mostly 46.1 µM), hits mostly cytotoxic; KB-3-1 viability, CellTiter-Glo ATP luminescence, 72 h; AID 1347075; further: nearly all actives have a fitted effect of over 60% in size
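Multi-concentration cytotoxicity screen in KB-3-1 cells grown in DMEM lacking phenol red with 10% FBS. After 72 h at 37 °C with compound, ATP-dependent luminescence was recorded.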
HT1080 IDH1KD tx: HT-1080 IDH1 knockdown cell toxicity (counter line) | 360,000 compounds, 2% hits | AID 686971 | Potency, µM (highest dose often 46.1 µM), without a hit: top-dose activity, negative = toxicity, most hits filed as cytotoxic | HT-1080 IDH1 knockdown viability, ATP luminescence, 48 h;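 further: 0% = DMSO wells and -100% = cell-free medium wells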
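Knockdown cells (IDH1KD HT-1080) received compounds 2 h after plating at 750 cells/well and were kept 48 h at 37 °C in 5% FBS RPMI. A CellTiter-Glo luminescence read gave % activity for curve fitting.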
DT40 TDP1 CPT: growth inhibition of DT40 Tdp1-/-;hTDP1 cells with camptothecin (screen for TDP1 inhibitors) | 420,000 compounds, 12% hits | Potency, µM (series often up to 46.2 µM), inactives show at the top dose activity change, negative = growth inhibition, usual class: inhibitors | chicken DT40 Tdp1-/-;hTDP1 cells + 20 nM CPT, ATP luminescence, 48 h; further: nearly all actives have a fitted effect of over 55% in size
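Chicken DT40 Tdp1-/- cells complemented with human TDP1, 400 cells/well, exposed to compounds plus 20 nM camptothecin for at least 48 h at 37 C; viability read as ATP content by CellTiter-Glo luminescence.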
TDP1 cell noCPT: qHTS for Inhibitors of human tyrosyl-DNA phosphodiesterase 1 (TDP1): qHTS in cells in absence of CPT; Potency, µM (doses to about 46.2 µM), for the others: at the highest dose activity change, negative = growth inhibition, hits mostly inhibitors; 420,000 compounds, 15% hits; DT40 Tdp1-/- hTDP1 cells, no CPT, ATP luminescence, 48 h; further: nearly all actives have a fitted effect of over 55% in size
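Chicken DT40 Tdp1-/- cells stably complemented with human TDP1 were seeded at 400 cells/well with DMSO in place of 20 nM camptothecin. After compound pinning, cells grew at least 48 hr at 37 °C; viability read by CellTiter-Glo luminescence.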
HT1080-NT tox: kills 2HG-producing HT-1080-NT fibrosarcoma cells | HT-1080-NT fibrosarcoma viability, CellTiter-Glo ATP luminescence, 48 h | Potency, µM (titrated, usually from 46.1 µM), inactives show top-dose activity, negative = less viability, usual class: cytotoxic | 360,000 compounds, 1.6% hits | AID 686970;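 further: NT is the 2HG producing partner of a matched IDH1 knockdown line; 0% = DMSO-treated cells and -100% = media-only wells without cells; nearly all actives have a fitted effect of over 55% in size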
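HT-1080-NT; 750 cells/well; 5% FBS RPMI; 48 h compound, 37 degrees C; CellTiter-Glo luminescence; curve fitting and curve-class assignment.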
KB-V1 MDR tox: KB-V1 MDR subline cytotoxicity; KB-V1 MDR cells viability, CellTiter-Glo, 72 h; Potency, µM (top dose mostly 46.1 µM), most hits filed as cytotoxic; 400,000 compounds, 3.4% hits; further: nearly all actives have a fitted effect of over 60% in size
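KB-V1 MDR subline cells in DMEM (phenol-red free, 10% FBS) exposed to compounds in qHTS concentration series for 72 h at 37 degrees C. Viability read by CellTiter-Glo luminescence; concentration-effect curves fitted after normalization and correction.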
Active calls of the source: *; i = inactive; u = inconclusive; x = no result given; [ ] = another dose, or the depositor's remark. The call rests on the fitted dose curve; in most records, active means well fitted curve in the direction sought with a large enough effect; inconclusive means small, poorly fitted or top-dose-only effect, or another doubt; inactive means no such curve, though single readings can be large; an effect the other way counts as inactive or inconclusive. Unless noted, on the % scale 0 is the no-effect control and ±100 the full control effect; potency means the concentration at half of the fitted maximal effect.

SMILES	KB-3-1 cytotox	HT1080 IDH1KD tx	DT40 TDP1 CPT	TDP1 cell noCPT	HT1080-NT tox	KB-V1 MDR tox
OC(C[n+]1cccc(Br)c1)c1ccccc1 (configuration not stated)	u	x	-12%	-17%	x	u
Cn1ncc2c(N3CCOCC3)ncnc21	i	2%[9.24 µM]	-25%	-18%	-27%	i
CC(=O)Nc1ccc(Nc2cc(C)nc3c(-c4ccccc4)c(C)nn23)cc1	i	-22%	u	u	-8%	i
Cc1ccc(S(=O)(=O)N2C[C@H]3[C@H]4C(=O)N(c5ccccc5)C(=O)[C@H]4C[C@H](OC(=O)Nc4cccs4)[C@@]3(O)C2)cc1	i	5%	-28%	u	2%	i
COc1nnc(-c2ccc(N3CCOCC3)c(NC(=O)c3ccco3)c2)c2ccccc12	i	-19%	u	26µM*	-19%	i
COc1cccc(C(C)NC(=O)Nc2cccc(C(F)(F)F)c2)c1 (configuration not stated)	i	u	21µM*	10µM*	u	u
Cc1ccc(SCC(=O)Nc2ccc(-c3nnc(-c4ccco4)o3)cc2)cc1	i	u	u	u	u	i
CC(C)(C)NC(=O)Cn1c(SCC(=O)N2CCCCCC2)nc2ccccc21	u	5%	-18%	-18%	7%	u
OC(COC(c1ccc(Cl)cc1)c1ccc(Cl)cc1)CN1CCN(c2ccccn2)CC1 (configuration not stated)	18µM*	u	u	16µM*	u	u
O=C(c1cc2sccc2n1Cc1ccc(F)cc1)N1CCN(c2nc3ccccc3s2)CC1	u	u	13µM*	21µM*	-1%	u
COC(=O)c1ccccc1NC(=S)NC(=O)COc1ccccc1	i	-3%	-18%	u	-4%	i
CCOCCN1CCN(c2c3c(nc4cc(-c5ccc(F)cc5)nn24)CCC3)CC1	i	1%	u	16µM*	0%	i
O=c1c2oc3ccccc3c2n(Cc2ccc(Cl)cc2)c(=O)n1Cc1ccccc1	i	x	u	u	x	u
CCOC(=O)C(=Cc1c[nH]c2ccc(S(=O)(=O)N(C)C)cc12)C(=O)OCC	i	u	u	16µM*	-24%	i
Cc1ccc(CSc2nnc(-c3cccc(S(=O)(=O)N4CCOCC4)c3)n2C2CCCC2)cc1	u	u	15µM*	12µM*	-27%	u
COc1ccc(CC(=O)NC(c2ccccc2)c2ccc(C)cc2)c(OC)c1 (configuration not stated)	i	3%	u	18µM*	18%	i
CC1(C)Cc2c(sc(NC(=O)COc3ccc(Cl)cc3)c2C(N)=O)C(C)(C)N1	i	7%	u	-1%	3%	i
Cc1ccc(C(=O)c2sc3c(c2N)c(=O)[nH]c(=O)n3CCc2ccccc2)cc1	i	5%	16µM*	16µM*	9%	u
CCc1cccc(C)c1Nc1c(-c2cccc(O)c2)nc2cnccn12	i	x	u	u	x	i
COCCn1c(CNC(=O)c2cc([N+](=O)[O-])ccc2Cl)nc2cccnc21	x	x	-22%	-15%	x	x
COc1ccc(NS(=O)(=O)c2ccc(N3CCCCC3)c(N)c2)cc1	21µM*	-26%	2.6µM*	1.3µM*	-19%	u
Cc1cc2ccc(=O)oc2cc1OC[C@@H](O)C(C)(C)O	x	x	21%	14%	x	x
COc1cccc(N2CCN(C(C)C(=O)NC34CC5CC(CC(C5)C3)C4)CC2)c1 (configuration not stated)	i	-4%	u	16µM*	-6%	i
COc1ccc(Cc2c(-c3ccccc3)nc3ccc(Br)cn23)c(C)c1	u	u	21µM*	21µM*	u	i
OC(CNCc1cccc(Cl)c1)c1ccccc1 (configuration not stated)	i	-8%	-21%	u	-24%	u
